Structures are written as SMILES. Results filed as inconclusive are left out. The source made the active and inactive calls. Unless noted, how the calls were made is not given here.

Experimental findings from PubChem BioAssay (NCATS) are described below.

Test [1] can be described thus: qHTS profiling of the MIPE4 collection as inhibitors of Plasmodium falciparum (3D7) proliferation (AID 743344).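 Further: scaled between DMSO vehicle wells and 0.29 µM artemisinin as full inhibition.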 Conditions: P. falciparum 3D7 in erythrocytes, SYBR Green DNA fluorescence, 72 h; at 28.5 µM unless noted. The procedure, abridged: (§1)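 Parasite DNA was quantified by SYBR Green I fluorescence (ex 485, em 535 nm) after overnight lysis in saponin/Triton buffer at room temperature. Cultures at 0.3% parasitemia and 2.5% hematocrit were first exposed to compound for 72 h at 37 C; signals were normalised to artemisinin (0.29 uM) and vehicle wells.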

A short description of test [2]: qHTS profiling of the MIPE4 collection as inhibitors of Plasmodium falciparum (DD2) proliferation (AID 743345). The following applies: P. falciparum Dd2 in erythrocytes, SYBR Green DNA, 72 h; at 28.5 µM unless noted. The procedure, abridged:
as §1

A short description of test [3]: qHTS profiling of the MIPE4 collection as inhibitors of Plasmodium falciparum (DD2) proliferation (Rep 2) (AID 743346). Conditions: P. falciparum Dd2 in erythrocytes, SYBR Green DNA, 72 h; at 28.5 µM unless noted. The procedure, abridged:
as §1

Test [4] is described as follows: qHTS profiling of the MIPE4 collection as inhibitors of Plasmodium falciparum (HB3) proliferation (AID 743347).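 Further: plate controls were DMSO vehicle wells for no effect and artemisinin wells for full effect.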 Conditions: P. falciparum HB3 in erythrocytes, SYBR Green DNA, 72 h; at 28.5 µM unless noted. The procedure, abridged:
as §1

Test [5] is described as follows: High-throughput drug toxicity screening in the BPDCN cell line Gen2.2 (AID 1224824).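 Further: cells exposed to compounds for 48 h before reading.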 The following applies: Gen2.2 BPDCN cells; at 45.8 µM (top of the series) unless noted. The procedure, abridged: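 CellTiter-Glo luminescence after 48 h compound exposure of Gen2.2 cells; percent activity set with DMSO as 100% and bortezomib (9.2 uM final) as 0%. Cells seeded at 500 per well, RPMI + 10% FBS, 37 °C.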

Test [6] can be described thus: High-throughput drug toxicity screening in the BPDCN cell line Cal-1 (AID 1224825). Conditions: Cal-1 BPDCN cell viability, qHTS; at 45.8 µM (top of the series) unless noted. The method in brief: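 Viability of the BPDCN line Cal-1 is measured as ATP-based luminescence (CellTiter-Glo) following 48 h incubation with compounds. Percent activity uses DMSO-treated wells as 100% and 9.2 uM bortezomib as 0%.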

The nature of test [7]: qHTS assay for measurement of the activity of small molecule inhibitors on Zika virus induced Caspase-3 activity in human iPSC derived neural progenitor cells (hNPCs) (AID 1224857; active means well fitted curve in the direction sought with a large enough effect; an effect the other way counts as inactive or inconclusive; further: % of control where 0% means no effect; nearly all actives have a fitted effect of over 65% in size). The procedure, abridged:
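Pretreat hNPCs with compound 1 h; infect ZIKV 2 FFU/cell; 6 h 37 C, 5% CO2; Caspase-Glo 3/7, 30 min RT; luminescence; normalize to no-virus and virus-only wells.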

The nature of test [8]: qHTS Screen of the MIPE 4.0 Collection Against Ewings Sarcoma (RDES) (AID 1259252; active means well fitted curve in the direction sought with a large enough effect; an effect the other way counts as inactive or inconclusive; further: nearly all actives have a fitted effect of over 35% in size; further: potency means the concentration at half of the fitted maximal effect). The method in brief: (§2)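 Measured: ATP luminescence (CellTiter-Glo) 10 min after reagent addition, following 48 h drug treatment. Relative luciferase units converted to percent activity, with no-cell wells as full and DMSO wells as zero inhibition.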
Test [9] is described as follows: qHTS Screen of the MIPE 4.0 Collection Against Ewings Sarcoma (TC71) (AID 1259253; active means well fitted curve in the direction sought with a large enough effect; an effect the other way counts as inactive or inconclusive; further: nearly all actives have a fitted effect of over 40% in size; further: potency means the concentration at half of the fitted maximal effect). The procedure, abridged: as §2
Test [10] is described as follows: qHTS Screen of the MIPE 4.0 Collection Against Ewings Sarcoma (TC32) (AID 1259256; active means well fitted curve in the direction sought with a large enough effect; an effect the other way counts as inactive or inconclusive; further: nearly all actives have a fitted effect of over 45% in size; further: potency means the concentration at half of the fitted maximal effect). The procedure, abridged:
as §2

Test [11] can be described thus: qHTS assay for measurement of the activity of small molecule inhibitors on Zika virus induced Caspase-3 activity in human astrocytoma cells (AID 1224859; active means well fitted curve in the direction sought with a large enough effect; an effect the other way counts as inactive or inconclusive;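 further: plate controls were ZIKV-infected untreated cells for no effect and uninfected cells for full effect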). The method in brief: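 Human SNB-19 astrocytoma cells in RPMI 1640 with 10% FBS receive compound one hour ahead of Zika virus at 2 FFU/cell. After 6 h infection, caspase-3/7 activity is detected by Caspase-Glo luminescence.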

Test [12] in a line: qHTS Screen of the MIPE 4.0 Collection Against Ewings Sarcoma (EW8) (AID 1259255; active means well fitted curve in the direction sought with a large enough effect; an effect the other way counts as inactive or inconclusive;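 further: 100% = DMSO-treated cells and 0% = medium-only wells without cells; nearly all actives have a fitted effect of over 35% in size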). The procedure, abridged:
as §2

Test [13] is described as follows: qHTS profiling for inhibitors of Plasmodium falciparum (DD2) proliferation (AID 743323). The following applies: lower = more inhibition; at 28.7 µM (top of the series) unless noted. The method in brief:
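Parasite DNA quantified by SYBR Green fluorescence (ex 485, em 535 nm) after saponin/Triton lysis and overnight dark incubation. Cultures: 0.3% parasitemia, 2.5% hematocrit, 72 h, 37 C; data scaled between DMSO and 0.29 uM artemisinin.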

Test [14] is described as follows: qHTS profiling for inhibitors of Plasmodium falciparum (HB3) proliferation (AID 743324; active means well fitted curve in the direction sought with a large enough effect; an effect the other way counts as inactive or inconclusive;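 further: 100% = DMSO vehicle wells and 0% = artemisinin-treated control wells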). Conditions: Plasmodium falciparum HB3 blood-stage proliferation; at 28.7 µM (top of the series) unless noted. The procedure, abridged: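 SYBR Green fluorescence (485 ex/535 em) of lysed cultures, incubated overnight at room temperature in the dark, quantifies parasite DNA. Infected erythrocytes at 0.3% parasitemia and 2.5% hematocrit were exposed 72 h; values normalized to DMSO and 0.29 uM artemisinin controls.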

Consider `Cn1c(=O)c(-c2c(Cl)cccc2Cl)cc2cnc(Nc3cccc(C(=O)O)c3)nc21`, for which, in test [1], the parasite growth, % of DMSO control was determined as 12.8%. Further, the parasite growth remaining, % of DMSO control (lower = more inhibition) in test [2] came out at 13.6%. Further, in test [3], the parasite growth, % of control (lower = inhibition) was found to be 19.9%. This molecule also showed a growth, % of control in test [4] of 15.5%. For the same molecule, the cell viability, % of control (lower = more cytotoxic) in [5] worked out at 462%. Also, the viability (% of control) in [6] is 77.7%. Also, the Potency result in test [7], in test [9] and in test [10] was “inactive” throughout. For the same molecule, the Potency in [8] is 0.0662 µM (active).

`CCCCC(C)(C)[C@H](O)C=C[C@H]1[C@H](O)CC(=O)[C@H]1CC=CCCCC(=O)O` showed a parasite growth, % of DMSO control in test [1] of 76.7%. Moreover, the parasite growth remaining, % of DMSO control (lower = more inhibition) in [2] is 135%. Further, the parasite growth, % of control (lower = inhibition) in test [3] was 39.2%. In test [4], the growth, % of control came out at 75.8%. In test [5], the cell viability, % of control (lower = more cytotoxic) was 29.2%. This molecule came in with a viability (% of control) in test [6] of 11.7%. In addition, the Potency result in [7] and in test [8] was “inactive” throughout. Besides, the Potency in test [9] is 18.7 µM (active); in test [10], 23.5 µM (active).

As for `CCN1C[C@H](C)n2c(c(O)c3c(=O)n(Cc4ccc(F)c(Cl)c4)nc(C(=O)NC)c32)C1=O`, in [5], the cell viability, % of control (lower = more cytotoxic) came out at 108%. Besides, the Potency result in test [7], in test [11], in test [8], in [9] and in test [12] was “inactive” each time.

With `CO[C@@H]1C(N(C)C(=O)c2ccccc2)C[C@H]2O[C@]1(C)n1c3ccccc3c3c4c(c5c6ccccc6n2c5c31)C(=O)NC4=O` (stereo partly specified), the activity, percent of control in [13] was 103%. In addition, the remaining proliferation (% of control), lower = more inhibition in test [14] was found to be 120%. Besides, the parasite growth, % of DMSO control in [1] worked out at 17.5%. In test [2], the parasite growth remaining, % of DMSO control (lower = more inhibition) amounted to 8.87%. The same molecule returned a growth, % of control in test [4] of 28.7%. Moreover, the cell viability, % of control (lower = more cytotoxic) in test [5] was 247%. Further, the viability (% of control) in test [6] was 28.3%. In addition, the Potency entry in [7] is “inactive”. Besides, in test [8], the Potency was 4.18 µM (active).

Consider `CN1c2ccccc2C(=O)N2CCc3c([nH]c4ccccc34)C21` (stereo unspecified), for which the parasite growth, % of DMSO control in [1] turned out to be 94.3%. In addition, in test [2], the parasite growth remaining, % of DMSO control (lower = more inhibition) was 103%. In test [3], this molecule showed a parasite growth, % of control (lower = inhibition) of 90.2%. In test [4], this molecule showed a growth, % of control of 55%. Besides, in [5], the cell viability, % of control (lower = more cytotoxic) was found to be 54.1%. Besides, in [6], the viability (% of control) turned out to be 97%. Moreover, the Potency entry in [7] and in [12] was “inactive” in each case.

With `CN(C)CCOc1ccc(C(=C(CCCl)c2ccccc2)c2ccccc2)cc1`, the parasite growth, % of control (lower = inhibition) in test [3] was 19.5%. This molecule also had a growth, % of control in [4] of 27%. Moreover, the cell viability, % of control (lower = more cytotoxic) in test [5] came to 103%. Further, the Potency result in test [7], in test [11] and in test [12] was “inactive” each time. The figures for the Potency in test [8] and in test [9] were 1.66 µM (active) and 3.72 µM (active), respectively.
